Measured values published in PubChem BioAssay (NCI).
The panel holds about 83,000 compounds, 20% with a hit somewhere; the sample as a whole holds those more often.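 Activity criterion: percent growth below 10, measured after cells in 96-well plates were exposed to a single compound concentration for 48 hours.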 Active and inactive are the calls of the source.

What was measured:
Experiment in all cases: NCI-60 one-dose screen, 48 h (100 = growth as untreated, 0 = no growth, -100 = all killed)
Settings in all cases: 10 µM unless noted
DU-145 prostate = tested on: DU-145 prostate
K-562 leukemia = tested on: K-562 leukemia
MALME-3M melanoma = tested on: MALME-3M melanoma
MDA-MB-231 breast = tested on: MDA-MB-231 breast
RXF 393 renal = tested on: RXF 393 renal
SF-268 CNS = tested on: SF-268 CNS
SF-295 CNS = tested on: SF-295 CNS
SF-539 CNS = tested on: SF-539 CNS
UACC-257 melanoma = tested on: UACC-257 melanoma
M14 melanoma = tested on: M14 melanoma
HCT-15 colon = tested on: HCT-15 colon
HT29 colon = tested on: HT29 colon
SNB-75 CNS = tested on: SNB-75 CNS
SNB-19 CNS = tested on: SNB-19 CNS
U251 CNS = tested on: U251 CNS
PC-3 prostate = tested on: PC-3 prostate
SK-MEL-5 melanoma = tested on: SK-MEL-5 melanoma
UACC-62 melanoma = tested on: UACC-62 melanoma
LOX IMVI melanoma = tested on: LOX IMVI melanoma
SK-MEL-28 melanoma = tested on: SK-MEL-28 melanoma

Measured: growth

CCOC(=O)C(=CNc1ccccc1Cl)C(=O)OCC
inactive: DU-145 prostate 107% | K-562 leukemia 54.3% | MALME-3M melanoma 140% | MDA-MB-231 breast 104% | RXF 393 renal 100% | SF-268 CNS 94.3% | SF-295 CNS 89.9% | SF-539 CNS 102% | UACC-257 melanoma 103% | M14 melanoma 113% | HCT-15 colon 88.2% | HT29 colon 89.1% | SNB-75 CNS 108% | SNB-19 CNS 97.1% | U251 CNS 94.5% | PC-3 prostate 95.8% | SK-MEL-5 melanoma 77.1% | UACC-62 melanoma 72.4% | LOX IMVI melanoma 95.8% | SK-MEL-28 melanoma 116%

CNC(=O)c1cc(Oc2ccc(NC(=O)c3nc(S(C)(=O)=O)sc3-c3ccc(F)cc3)cc2)ccn1
inactive: K-562 leukemia 86.8% | MALME-3M melanoma 94.5% | MDA-MB-231 breast 119% | RXF 393 renal 104% | SF-268 CNS 98.8% | SF-295 CNS 95.3% | SF-539 CNS 97.4% | UACC-257 melanoma 65.7% | M14 melanoma 87.8% | HCT-15 colon 86.4% | SNB-75 CNS 113% | SNB-19 CNS 84.4% | U251 CNS 86.6% | PC-3 prostate 71.1% | SK-MEL-5 melanoma 90.3% | UACC-62 melanoma 93.3% | LOX IMVI melanoma 45.7% | SK-MEL-28 melanoma 57.9%
active: DU-145 prostate -57.5% | HT29 colon 4.79%

O=C1/C(=C\c2cccn2C(=O)c2ccccc2)c2ccccc2N1c1c(Cl)cccc1Cl
inactive: DU-145 prostate 102% | K-562 leukemia 17.4% | MALME-3M melanoma 82.6% | MDA-MB-231 breast 74.6% | RXF 393 renal 71.7% | SF-268 CNS 66.9% | SF-295 CNS 97.6% | SF-539 CNS 79.4% | UACC-257 melanoma 90.7% | M14 melanoma 76% | HCT-15 colon 64.7% | HT29 colon 70% | SNB-75 CNS 71.9% | SNB-19 CNS 87.7% | U251 CNS 72.8% | PC-3 prostate 73.9% | SK-MEL-5 melanoma 83% | UACC-62 melanoma 59.1% | LOX IMVI melanoma 37.5% | SK-MEL-28 melanoma 74.1%

N#Cc1c(NN)n(C2OC(CO)C(O)C2O)c2ncnc(N)c12 (stereo not given)
active: DU-145 prostate -0.273% | K-562 leukemia -46.1% | MALME-3M melanoma -9.07% | RXF 393 renal -53.1% | SF-539 CNS -5.9% | UACC-257 melanoma -26.3% | M14 melanoma -18.3% | HCT-15 colon 3.17% | HT29 colon 4.15% | PC-3 prostate 6.48% | SK-MEL-5 melanoma -67.5% | UACC-62 melanoma -39.3% | LOX IMVI melanoma -4.81% | SK-MEL-28 melanoma -15.1%
inactive: MDA-MB-231 breast 15.2% | SF-268 CNS 15.1% | SF-295 CNS 56.9% | SNB-75 CNS 35.2% | SNB-19 CNS 54.7% | U251 CNS 34.5%

Cc1n(Cc2ccc3ccccc3n2)cc[n+]1Cc1ccc2ccccc2n1
inactive: DU-145 prostate 94.6% | K-562 leukemia 36.2% | MALME-3M melanoma 55.9% | MDA-MB-231 breast 97.3% | RXF 393 renal 86.8% | SF-268 CNS 73.5% | SF-295 CNS 87.7% | SF-539 CNS 67.9% | UACC-257 melanoma 42.6% | M14 melanoma 86.9% | HCT-15 colon 100% | HT29 colon 62% | SNB-75 CNS 65.8% | SNB-19 CNS 54% | U251 CNS 58.8% | PC-3 prostate 55.8% | SK-MEL-5 melanoma 59% | UACC-62 melanoma 73% | LOX IMVI melanoma 81.9% | SK-MEL-28 melanoma 72%

COc1ccc(/C(=C\c2cc(OC)c(OC)c(OC)c2)C(=O)N2CCNCC2)cc1
inactive: DU-145 prostate 112% | K-562 leukemia 92.4% | MALME-3M melanoma 108% | MDA-MB-231 breast 102% | RXF 393 renal 99.2% | SF-268 CNS 103% | SF-295 CNS 104% | SF-539 CNS 102% | UACC-257 melanoma 91.3% | M14 melanoma 99% | HCT-15 colon 104% | HT29 colon 95.6% | SNB-75 CNS 83% | SNB-19 CNS 99.7% | U251 CNS 94.6% | PC-3 prostate 90.7% | SK-MEL-5 melanoma 93.4% | UACC-62 melanoma 90% | LOX IMVI melanoma 87.5% | SK-MEL-28 melanoma 112%

CCCCCc1c(C)[nH]c(/C=C2\N=C(c3ccc[nH]3)C=C2CC)c1C
active: DU-145 prostate -94.8% | K-562 leukemia -75.8% | MALME-3M melanoma -74.9% | MDA-MB-231 breast -94.3% | RXF 393 renal -91% | SF-268 CNS -75.8% | SF-295 CNS -70.9% | SF-539 CNS -82.7% | UACC-257 melanoma -84.2% | M14 melanoma -96.6% | HCT-15 colon -83.5% | HT29 colon -86.9% | SNB-75 CNS -81.4% | SNB-19 CNS -95.4% | U251 CNS -95.3% | PC-3 prostate -89.3% | SK-MEL-5 melanoma -96.5% | UACC-62 melanoma -97.4% | LOX IMVI melanoma -90.7% | SK-MEL-28 melanoma -97.4%

Cc1nc2ccc(Nc3nc(Cl)nc(N4CCOCC4)n3)cc2n1Cc1ccccc1
inactive: DU-145 prostate 94.2% | K-562 leukemia 25.7% | MALME-3M melanoma 96.8% | MDA-MB-231 breast 64.4% | RXF 393 renal 65.1% | SF-268 CNS 77% | SF-295 CNS 87.3% | SF-539 CNS 84.7% | UACC-257 melanoma 104% | M14 melanoma 103% | HCT-15 colon 76.9% | HT29 colon 96% | SNB-75 CNS 51.2% | SNB-19 CNS 94.6% | U251 CNS 90.5% | PC-3 prostate 87.1% | SK-MEL-5 melanoma 89.5% | UACC-62 melanoma 92.3% | LOX IMVI melanoma 67.7% | SK-MEL-28 melanoma 82.8%
